Results on 102 molecules are retold here after PubChem BioAssay AID590 (National Center for Advancing Translational Sciences (NCATS), 2007).

Among all 59,000 compounds or so, about 6,500 (11%) were called active. Roughly 15% stayed inconclusive and do not appear here. Cut-off read from the data, not from the text of the source: active = max dye-equivalent concentration above about 10 nM; inconclusive = mostly about 1.1 nM to 9.6 nM; inactive = weaker than that. The sample as a whole holds a higher share of actives than the screen did. Peptide text beside a SMILES is read from it.

A short description of this assay: qHTS Assay for Spectroscopic Profiling in A350 Spectral Region. As to conditions: Compound autofluorescence, 340/450 nm, Alexa 350 dye-equivalents; hits give high values. A general note: Quantitative high-throughput screening tests each substance at several concentrations.
Consider `COc1ccccc1CNCc1cccs1`, for which the max dye-equivalent concentration entry is “inactive”.

`COc1cc(-c2nc(S(=O)(=O)c3ccc(Cl)cc3)c(N(C)C)o2)cc(OC)c1OC`: the max dye-equivalent concentration entry was “inactive”. For `Cc1nc2ccccc2cc1O` the value was 2500 nM (active); for `CCOc1ccccc1Oc1cn[nH]c1-c1ccc(OC)cc1O`, “inactive”; for `COc1ccc2[nH]c(=O)c(-c3noc(-c4ccc(F)cc4)n3)cc2c1`, 14 nM (active). For `Cn1c(=O)c2c(ncn2CC(=O)N2CCN(c3ccccc3)CC2)n(C)c1=O` the value was “inactive”.

Turning to `CCCn1c(=O)c2[nH]c(C3CCCC3)nc2n(CCC)c1=O`, the max dye-equivalent concentration entry is “inactive”. `O=C(Oc1ccc(-c2nc(-c3ccccn3)no2)cc1)c1ccccc1`: the max dye-equivalent concentration entry is “inactive”.

As for `Nc1ncc(-c2cc3ccccc3oc2=O)s1`, the max dye-equivalent concentration entry was “inactive”.

As for `Cc1ccc(S(=O)(=O)c2nc(NCCCn3ccnc3)sc2Cl)cc1`, the max dye-equivalent concentration entry was “inactive”. Consider `CN(C)c1ccc(NC(=O)c2ccncc2)c2ccccc12`, for which the max dye-equivalent concentration result was “inactive”. For `CCOC(=O)N1CCN(C(=O)c2cc3c(ccc4ccccc43)oc2=O)CC1` the value was 1700 nM (active). For `N#Cc1ccc(CN2CCCC3(CCN(C(=O)c4ccco4)CC3)C2)cc1` the value was “inactive”. For `O=c1cc(CSc2ccc(Cl)cc2)nc(N2CCOCC2)[nH]1` the value was “inactive”; for `Clc1ccc(Nc2nc(-c3cccs3)cs2)nc1`, “inactive”; for `Cc1cccc2cc(CN(Cc3ccc4c(c3)OCO4)Cc3nnnn3C3CCCC3)c(=O)[nH]c12`, “inactive”.

On to `CC(=O)Nc1ccc(NS(=O)(=O)c2cc(C)sc2C)cc1`, for which the max dye-equivalent concentration result is “inactive”. For `COCCn1c(-c2ccc(OC)c(OC)c2)nc2ccccc21` the value was “inactive”; for `Cn1c(CCN2CCCCCC2)nc2cc(NC(=O)Nc3ccccc3)ccc21`, “inactive”. For `C#CCNc1nc(C(C)C)nc2c1nnn2Cc1ccccc1F` the value was “inactive”. For `N#CCSc1nc2ccccc2c(=O)n1-c1ccccc1` the value was “inactive”. `CN1CCc2[nH]nc(-c3n[nH]c4c3CN(C)CC4)c2C1`: the max dye-equivalent concentration entry was “inactive”. Consider `CCCCCNC(=O)Cc1ccc(OC)cc1`, for which the max dye-equivalent concentration entry was “inactive”. For `O=C(Cn1nnc(-c2ccc3c(c2)OCO3)n1)NCc1ccco1` the value was “inactive”; for `N#C/C(=C\c1ccc(O)c(O)c1)C(=O)NCc1ccccc1`, “inactive”. Take `COc1ccccc1-c1nc(NCCNC(C)=O)c2ccccc2n1`: the max dye-equivalent concentration result is “inactive”.

As for `CC(=O)N1CCN(c2ccc(NCc3ccc(C(C)C)cc3)cc2)CC1`, the max dye-equivalent concentration entry was “inactive”. For `Fc1ccccc1OCCSc1nc2ccccc2o1` the value was “inactive”. Regarding `CC(C(=O)Nc1ccccc1-c1ccccc1)N1CCOCC1` (configuration not stated), the max dye-equivalent concentration entry is “inactive”. For `CCOC(=O)N1CCN(C(=O)c2ccc3nc4cc(Cl)ccc4c(=O)n3c2)CC1` the value was 1300 nM (active). For `CCn1c(CNc2ccc(OC)cc2)nnc1SCC(=O)c1ccc(OC)cc1` the value was “inactive”; for `Cc1c(C(=O)OCc2cc(=O)n3cc(Br)ccc3n2)oc2ccccc12`, “inactive”; for `O=C(Nc1cc(C(F)(F)F)ccc1Cl)c1cc(C2CC2)on1`, “inactive”. For `CC(=O)NS(=O)(=O)c1ccccc1` the value was “inactive”. Consider `CC1(C)CC(CCC(=O)Nc2ccccc2Cl)C(=O)O1` (configuration not stated), for which the max dye-equivalent concentration result is “inactive”.

On to `COc1ccc(OCc2ccc(-c3nc4ccccc4c(=O)n3N)o2)cc1`, for which the max dye-equivalent concentration entry is “inactive”. For `CCCn1c(C(O)c2cc(OC)ccc2OC)nc2ccccc21` (configuration not stated) the value was “inactive”. For `Cc1ccc(-c2nc(COC(=O)c3c(C)noc3C)cs2)cc1` the value was “inactive”; for `Cc1nc2nc[nH]n2c(=O)c1NC(=O)c1cccc(OCC(C)C)c1`, “inactive”. Turning to `c1ccc(CCN2CCN=C2Cc2ccccc2)cc1`, the max dye-equivalent concentration result was “inactive”. For the molecule `COc1ccc(OC)c(S(=O)(=O)Nc2ccccc2F)c1`, the max dye-equivalent concentration is 75 nM (active). Regarding `O=C(Nc1cccc(-c2nnc(-c3ccccc3)o2)c1)C1CCCO1` (configuration not stated), the max dye-equivalent concentration result was “inactive”. For `CCOc1cccc(-n2nnnc2-c2ccc(OC)cc2)c1` the value was “inactive”; for `O=C(O)/C(=C/c1c(C(=O)O)[nH]c2cc(Cl)cc(Cl)c12)c1ccccc1`, “inactive”. For `CCC(=O)NC(=Nc1nc2ccccc2s1)NC(=O)CC` the value was 190 nM (active); for `Cc1cccn2c(=O)c3cc(C(=O)NCc4ccccn4)n(C)c3nc12`, 170 nM (active); for `COc1ccc(OC)c(NC(=O)Cn2c(=O)oc3ccccc32)c1`, “inactive”.

For `COC(=O)c1ccccc1NC(=O)CN(Cc1ccccc1)S(C)(=O)=O`, the max dye-equivalent concentration entry is “inactive”. On to `COc1ccc2oc(=O)c(C(=O)N3CCN(c4ccccc4F)CC3)cc2c1`, for which the max dye-equivalent concentration was 41 nM (active). With `O=C1c2ccccc2C(O)N1Cc1ccccc1` (configuration not stated), the max dye-equivalent concentration was 26 nM (active). For `CCC(=O)Nc1sc(C(=O)N2CCCCC2)c(C)c1C#N` the value was “inactive”; for `CCc1nnc(NC(=O)CSc2nnc(COc3ccc(C#N)cc3)n2-c2ccccc2)s1`, “inactive”. For `COc1ccc(CNC(=O)c2cc3c(=O)n4ccccc4nc3n(CC3CCCO3)c2=N)cc1` (configuration not stated) the value was 290 nM (active). `CCCn1c(=NC(C)=O)c(C(=O)OCC)cc2c(=O)n3ccccc3nc21`: the max dye-equivalent concentration was 4900 nM (active). For `O=C(Nc1cnccn1)c1cccnc1` the value was “inactive”. For `Cc1cc(NC(=O)Cn2nc(C(F)(F)F)c3c2CCCC3)no1` the value was “inactive”; for `Cn1cccc1C(=O)N1CCC[C@@]2(CCN(Cc3nccs3)C2)C1`, “inactive”.

Turning to `Cc1cc(C)c(C(=O)CN2C(=O)CCC2=O)cc1C`, the max dye-equivalent concentration result is “inactive”. Turning to `Cc1cc(C)c2c(n1)nn1c(N3CCOCC3)cc(C)nc21`, the max dye-equivalent concentration is 7500 nM (active). For `O=C(N1CCOCC1)N(Cc1ccccc1)c1ccccn1` the value was “inactive”. For `CCCn1c(=O)c2[nH]c(-c3ccc(OCC(=O)NCCN)cc3)nc2n(CCC)c1=O` the value was “inactive”; for `COc1cccc2cc(C(C)N(CCCN3CCOCC3)C(=O)Nc3ccc(Cl)cc3)oc12` (configuration not stated), “inactive”; for `CCOC(=O)CCC(=O)OCC(=O)NC(C)C1CC2CCC1C2` (configuration not stated), “inactive”.

With `COCCNc1ccnc(-c2cccc(NS(C)(=O)=O)c2)n1`, the max dye-equivalent concentration entry was “inactive”. For `CCN(CC)S(=O)(=O)c1cccc(C(=O)NCC(=O)OCC(=O)NCc2ccccc2)c1` the value was “inactive”. For `CCOC(=O)C1=C(C)NC(C)=C(C(=O)OCC)C1c1ccccn1` the value was 330 nM (active).

Regarding `COc1ccc(C(=O)N/N=C2/C(=O)c3c(C)cc(C)cc3CC2(C)C)cc1`, the max dye-equivalent concentration result was “inactive”. For `COc1ccc(-c2nn(-c3ccccc3)cc2C(=O)Nc2nc(CC(C)=O)ns2)cc1` the value was “inactive”. For `CCOc1ccc2[nH]c(=O)c(CN(CCCO)C(C)=O)cc2c1` the value was 290 nM (active); for `CCOc1cc(-c2nc3cc(C)ccn3c2NCC2CCCO2)ccc1O` (configuration not stated), 78 nM (active). For `O=S(=O)(NCc1ccc2c(c1)OCO2)c1cccc2nsnc12` the value was “inactive”. For the molecule `O=C(c1ccco1)N1CCC[C@@]2(CCN(Cc3nccs3)C2)C1`, the max dye-equivalent concentration result was “inactive”. As for `COCCn1c(=O)c(CCc2ccccc2)nc2cnc(N3CCNCC3)nc21`, the max dye-equivalent concentration was 60 nM (active). For `Clc1ccccc1-c1cc(NCCN2CCOCC2)ncn1` the value was “inactive”. For `Cc1cccn2c(=O)c3cc(C#N)c(=O)n(CCCN4CCOCC4)c3nc12` the value was 12000 nM (active). As for `COCCCNC(=O)CCc1nc2cccnc2n1Cc1ccc(OC)cc1`, the max dye-equivalent concentration entry is “inactive”. For `Cc1c(C)c2cc3c4c(oc3c(C)c2oc1=O)CCCC4` the value was 25 nM (active); for `CCc1ccc2oc(-c3ccc(N)cc3)nc2c1`, 140 nM (active). For `COc1ccccc1N1CCN(C(=O)Cn2nnc(-c3cccs3)n2)CC1` the value was “inactive”; for `O=C(Cn1nc(C(F)(F)F)c2c1CCC2)NCc1ccc(F)cc1`, “inactive”; for `COc1ccc2[nH]c3ccc(OC)cc3c2c1`, 150 nM (active).

`COCCn1c(=O)c(CCc2ccccc2)nc2cncnc21`: the max dye-equivalent concentration was 88 nM (active). For `Cc1cccc2cc(CN(Cc3cccs3)C(c3nnnn3C3CCCC3)C(C)C)c(=O)[nH]c12` (configuration not stated) the value was “inactive”; for `CCOC(=O)CSc1nnc(CNC(=O)c2cccs2)n1-c1cc(OC)ccc1OC`, “inactive”; for `O=S(=O)(c1ccccc1)N(CC(O)CN1CCCCC1)c1ccccc1` (configuration not stated), “inactive”. On to `COc1ccc(N2C(=O)CN=C2Nc2cccc(C)c2C)cc1OC`, for which the max dye-equivalent concentration result is “inactive”. For `CCCCNC(=O)c1ccccc1NC(=O)c1ccccc1N(C)S(C)(=O)=O` the value was “inactive”; for `CCCCCCn1c(CN2CCCC(C)C2)nc2c1c(=O)n(C)c(=O)n2C` (configuration not stated), “inactive”; for `CSCCC1NC2(C(=O)Nc3ccc(Cl)cc32)[C@@H]2C(=O)N(C3CCCC3)C(=O)[C@H]12` (some centres not stated), “inactive”. For `O=C(O)c1ccc(C(=O)c2ccccc2C(=O)O)cc1C(=O)O` the value was “inactive”. For `COc1ccc(OC)c([C@H](O)CNC(=O)CN)c1` the value was “inactive”.

Consider `CCCC(=O)N1c2ccc(-c3csc(N)n3)cc2CC1C` (configuration not stated), for which the max dye-equivalent concentration result was “inactive”. For `COc1ccc(-c2cn3ccsc3n2)cc1` the value was “inactive”. As for `O=S(=O)(CCc1nc2ccccc2o1)c1ccc(Cl)cc1`, the max dye-equivalent concentration entry is “inactive”. For `CC(C)Cn1c(CCC(=O)O)ccc1-c1cccs1` the value was 410 nM (active); for `COc1ccc2[nH]cc(CCNc3ncnc4ccc(-c5ccccc5CN(C)C)cc34)c2c1`, “inactive”. For `C[C@H](CCC(=O)NCC(=O)O)[C@H]1CC[C@H]2[C@H]3[C@@H](C[C@@H](O)[C@]12C)[C@]1(C)CC[C@H](O)C[C@@H]1C[C@@H]3O` the value was “inactive”.

As for `Cc1cc(O)ccc1-c1cnc2ccccc2n1`, the max dye-equivalent concentration result is “inactive”. For `CN(Cc1ccccc1)c1nc2c(c(=O)[nH]c(=O)n2C)n1CCSc1nc2ccccc2[nH]1` the value was “inactive”; for `CCOc1nc(-c2ccc(OC)cc2)ccc1-c1noc(-c2cc(OC)c(OC)c(OC)c2)n1`, 81 nM (active); for `COC(=O)c1c(NC(=O)CSc2nncs2)sc2c1CCCCC2`, “inactive”. For `CC(=O)NC(C(=O)NCC(N)=O)C(C)C` (configuration not stated) (HELM PEPTIDE1{[ac].[CC(C)C(N[*:1])C(=O)[*:2]].G.[am]}$$$$V2.0) the value was “inactive”.
